The record followed here is PubChem BioAssay (EPA / NIEHS).

Structures are written as SMILES. The source made the active and inactive calls. Rule for the calls: active = hit-call score of the fitted dose curve at least 0.9, where 1 is the maximum; inactive = score below 0.9.

The nature of this experiment: APR_HepG2_MitoticArrest_1hr: Apredica 1-hour HepG2 Assay for Mitotic Arrest (AID 2282672). The settings on record: high-content imaging, actives raise or lower the signal. On the procedure: APR_HepG2_1hr is a cell-based, multiplexed-readout assay that uses HepG2, a human liver cell line, with measurements taken at 1 hour after chemical dosing in a 384-well plate.APR_HepG2_MitoticArrest_1hr is one of 10 assay component(s) measured or calculated from the APR_HepG2_1hr assay. It is designed to make measurements of cell phenotype, a form of morphology reporter, as detected with fluorescence intensity signals by HCS Fluorescent Imaging technology.Data from the assay component APR_HepG2_MitoticArrest_1hr was analyzed into 1 assay endpoint. This assay endpoint, APR_HepG2_MitoticArrest_1hr, was analyzed with bidirectional fitting relative to DMSO as the negative control and baseline of activity. Using a type of morphology reporter, measures of protein for gain or loss-of-signal activity can be used to understand the signaling at the pathway-level as they relate to the gene . Furthermore, this assay endpoint can be referred to as a primary readout, because this assay has produced multiple assay endpoints where this one serves a signaling function. To generalize the intended target to other relatable targets, this assay endpoint is annotated to the cell cycle intended target family, where the subfamily is arrest.
Cells were treated with dimethyl sulfoxide (DMSO) as a solvent control at a final concentration of 0.5% v/v or with compounds in DMSO with a resulting final DMSO concentration of 0.5% v/v. Compound treatment was done at concentrations of 0.39, 0.78, 1.56, 3.12, 6.24, 12.5, 25, 50, 100, and 200 uM in duplicate on each plate. Cells were treated with compounds for 1, 24, or 72 hr. Carbonyl […] m-chloro-phenylhydrazone (CCCP) and taxol were used as positive controls for mitochondrial function and cytoskeletal stability, respectively; DMSO served as the negative control for this experiment. Cells were fixed by the direct addition of 50 uL formaldehyde in Hank's Balanced Salt Solution (HBSS) to a final concentration of 3.7%. After incubation in the fixation medium for 30 min at room temperature (293-298 K), cells were rinsed twice with HBSS and treated with cell permeabilization buffer (16 uL of 0.5% Triton X-100) for 10 min at room temperature (293-298 K) before labeling. For mitochondrial membrane potential and mitochondrial measurements, pre-fixed cells were incubated with 50 uL of MitoTracker Red CMXRos (Invitrogen) at a concentration of 250 nM for 30 min before fixation. In the remaining cases, post-fixed cells were labeled by incubation with a multiplexed mixture of primary antibodies in HBSS for 60 min at room temperature (293-298 K) to detect immunoreactivity of c-Jun (1:500), phospho-histone H3 (1:100), phospho-histone H2A.x (1:200), p53 (1:400), alpha-tubulin (1:200) and Hoechst 33342 (2 ug/mL). Cells were labeled for multiplexed imaging on two separate plates: a) Hoechst 33342, MitoTracker Red, phospho-histone H3, and alpha-tubulin, and b) Hoechst 33342, phospho-histone H2A.x, and c-Jun. A final rinse with HBSS (50 uL) was performed before analysis. The primary and secondary antibodies for the proteins were phospho-histone H3 (rabbit anti-phospho-histone H3 and FITC-donkey anti-rabbit IgG), phospho-histone H2A.x (mouse anti-phospho-histone H2A.x and FITC-donkey anti-mouse IgG), c-Jun (rabbit anti-phospho-c-Jun and Cy3-donkey anti-rabbit IgG), p53 (sheep anti-p53 and Cy5-donkey anti-sheep IgG), alpha-tubulin (mouse anti-alpha-tubulin and Cy5-donkey anti-mouse IgG). These antibodies are available as the CellCiphr HepG2 assay kit (Millipore).Digital images of each well were captured using a Cellomics ArrayScan VTI (Thermo Scientific Cellomics) (0.8 NA objective, 0.63x optical coupler, and XF-93 filter set) at 20x magnification. The images were acquired using the autofocus feature of the ArrayScan instrument, which entails the following steps. First, the camera focuses on channel 1 (Hoechst 33342), where nuclei are identified. Second, a Z offset of 1 um is used for capturing mitochondria (MitoTracker Red). […]
Take `CC(C)(C)C(=O)C(Oc1ccc(Cl)cc1)n1cncn1` (stereo not given): the result was inactive.

On to `CCOc1cc(C(C)(C)C)ccc1C1COC(c2c(F)cccc2F)=N1` (stereo not given), for which the result was inactive. `CCOc1nc(C(Cl)(Cl)Cl)ns1`: the call was inactive.

Turning to `CCCCOCN(C(=O)CCl)c1c(CC)cccc1CC`, the call was inactive. Regarding `CCCCC(C#N)(Cn1cncn1)c1ccc(Cl)cc1` (stereo not given), the molecule was classed as inactive.

Turning to `Cc1c(COC(=O)[C@@H]2[C@H](/C=C(\Cl)C(F)(F)F)C2(C)C)cccc1-c1ccccc1`, the outcome was inactive. `CC(C)C1(C)N=C(c2ncccc2C(=O)O)NC1=O` (stereo not given): the outcome was inactive. With `COCC(=O)N(c1c(C)cccc1C)C(C)C(=O)OC` (stereo not given), the result was inactive. Take `Nc1c(Cl)c(F)nc(OCC(=O)O)c1Cl`: the molecule was classed as inactive. For `Nc1cnn(-c2ccccc2)c(=O)c1Cl`, the molecule was called inactive. As to `O=C(O)c1c(Cl)ccc2cc(Cl)cnc12`, the result was inactive. `Cc1nc(N(C)C)nc(OC(=O)N(C)C)c1C`: the molecule was called inactive. With `COC(=O)NC(=S)Nc1ccccc1NC(=S)NC(=O)OC`, the molecule was called inactive. Consider `CCCCC(O)(Cn1cncn1)c1ccc(Cl)cc1Cl` (stereo not given), for which the molecule was called inactive. For the molecule `N#CN=C1SCCN1Cc1ccc(Cl)nc1`, the molecule was classed as inactive. As to `Cn1c(-c2ccccc2)cc(-c2ccccc2)[n+]1C`, the result was inactive. For the molecule `CS(=O)(=O)c1ccc(C(=O)C2C(=O)CCCC2=O)c([N+](=O)[O-])c1`, the molecule was classed as inactive.

For `C=CCOC(=O)C(C)(C)OC(=O)c1cc(-n2c(=O)cc(C(F)(F)F)n(C)c2=O)ccc1Cl`, the result was inactive. For the molecule `O=C1C2CC=CCC2C(=O)N1SC(Cl)(Cl)Cl` (stereo not given), the molecule was classed as inactive. Consider `CO/N=C(/C1=NOCCO1)c1ccccc1Oc1ncnc(Oc2ccccc2Cl)c1F`, for which the outcome was inactive. For the molecule `CCC(C)n1c(=O)[nH]c(C)c(Br)c1=O` (stereo not given), the molecule was classed as inactive. On to `O=c1n(Cl)c(=O)n(Cl)c(=O)n1Cl`, for which the result was inactive. With `COC(=O)NS(=O)(=O)c1ccc(N)cc1`, the call was inactive. Consider `CC(C)NC(=O)N1CC(=O)N(c2cc(Cl)cc(Cl)c2)C1=O`, for which the outcome was inactive. The value for `CCN(CC)C(=O)C(C)Oc1cccc2ccccc12` (stereo not given) was “inactive”. On to `COc1ccc(-c2ccccc2)cc1NNC(=O)OC(C)C`, for which the call was inactive. For `Cc1cnc(C2=NC(C)(C(C)C)C(=O)N2)c(C(=O)O)c1` (stereo not given), the molecule was called inactive. The value for `Cc1ccc(N=CN(C)C=Nc2ccc(C)cc2C)c(C)c1` was “inactive”; that for `CC1(C)CON(Cc2ccccc2Cl)C1=O` was “inactive”. For `CN=C=S`, the result was inactive. For `CCN(CC)c1nc(C)cc(OP(=S)(OC)OC)n1`, the molecule was called inactive. For `CC(C)=CC1C(C(=O)OCc2coc(Cc3ccccc3)c2)C1(C)C` (stereo not given), the outcome was inactive.

For the molecule `O=P(O)(O)CCCl`, the call was inactive. With `CN/C(=N\[N+](=O)[O-])NCc1cnc(Cl)s1`, the call was inactive. The value for `O=C(Nc1ccccc1-c1ccc(Cl)cc1)c1cccnc1Cl` was “inactive”; that for `CCCN(CC)CC1COC2(CCC(C(C)(C)C)CC2)O1` (stereo not given) was “inactive”; that for `Nc1c(Cl)c(Cl)nc(C(=O)O)c1Cl` was “inactive”.

Regarding `CC(C)N1C(=O)c2ccccc2NS1(=O)=O`, the molecule was classed as inactive. For the molecule `COc1cc(Cl)c(OC)cc1Cl`, the call was inactive. The value for `Cc1cc(C)nc(Nc2ccccc2)n1` was “inactive”.
